In the library only some 6.6% were active in any assay of this set; here they are far more common.
NR3A LBD binder – modulates the human NR3A ligand-binding domain; actives 2.5% (n = 340,000); Tm shift relative to glycine control, % at 25 µM; NR3A LBD differential scanning fluorimetry, Tm shift; 0% = protein alone, 100% = glycine-bound protein; AID 1259313;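 active = melting temperature shift of at least 10% of the positive control shift, at one fixed dose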
Gli-Sufu antag – Gli-Sufu pathway antagonism | Sufu-KO-LIGHT fibroblasts, Gli luciferase reporter luminescence | inhibition, % at 5 µM | actives 0.74% (n = 340,000);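 active = inhibition above about 55%, limit read from the data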
Mdm2 MdmX PPI – inhibitors of human Mdm2/MdmX interaction. actives 3% (n = 330,000). O15151+Q00987. SaOS-2 split-luciferase Mdm2/MdmX complementation, luminescence. AID 485346. inhibition, % at 8 µM;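 active = inhibition of at least 50% at 8 µM in the primary screen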
Target sequence (O15151 whole entry, looked up): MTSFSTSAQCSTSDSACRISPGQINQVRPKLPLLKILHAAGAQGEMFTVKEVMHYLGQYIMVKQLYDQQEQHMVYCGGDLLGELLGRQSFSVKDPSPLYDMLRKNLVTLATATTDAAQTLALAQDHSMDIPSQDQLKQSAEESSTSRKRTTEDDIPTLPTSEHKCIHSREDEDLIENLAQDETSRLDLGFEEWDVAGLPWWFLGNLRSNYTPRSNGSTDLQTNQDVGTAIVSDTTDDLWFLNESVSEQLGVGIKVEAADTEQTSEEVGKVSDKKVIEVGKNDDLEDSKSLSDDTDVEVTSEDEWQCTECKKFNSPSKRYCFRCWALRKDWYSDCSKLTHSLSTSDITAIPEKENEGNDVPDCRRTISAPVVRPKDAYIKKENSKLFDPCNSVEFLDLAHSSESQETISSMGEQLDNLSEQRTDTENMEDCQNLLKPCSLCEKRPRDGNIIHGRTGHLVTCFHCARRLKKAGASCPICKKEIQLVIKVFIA
Target sequence (Q00987 whole entry, looked up): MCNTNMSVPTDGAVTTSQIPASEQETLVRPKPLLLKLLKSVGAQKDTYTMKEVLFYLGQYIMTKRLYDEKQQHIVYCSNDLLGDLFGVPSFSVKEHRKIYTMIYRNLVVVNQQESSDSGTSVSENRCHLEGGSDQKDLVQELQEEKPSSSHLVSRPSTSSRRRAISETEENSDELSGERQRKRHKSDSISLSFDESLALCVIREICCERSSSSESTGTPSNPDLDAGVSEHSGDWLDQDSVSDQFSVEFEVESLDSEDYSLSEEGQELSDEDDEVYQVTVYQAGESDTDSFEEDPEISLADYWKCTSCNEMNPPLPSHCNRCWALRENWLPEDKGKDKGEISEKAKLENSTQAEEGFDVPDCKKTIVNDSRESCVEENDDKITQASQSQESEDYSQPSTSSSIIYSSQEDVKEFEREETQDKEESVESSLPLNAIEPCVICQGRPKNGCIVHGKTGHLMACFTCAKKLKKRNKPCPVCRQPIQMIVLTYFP
Beta cell apopt – blocks beta cell apoptosis. INS-1E cytokine-induced death, ATP luminescence, 48 h; percent of positive-control rescue, neutral wells zero. protection from apoptosis, % (test concentration not listed). actives 0.8% (n = 300,000);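 active = Every replicate reaches about 75%, or at least half do and their mean reaches it too, limit read from the data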;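 also: higher means more ATP so stronger rescue from cytokine killing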
MPTP inh – permeability transition pore inhibition; isolated mouse mitochondria, Ca2+ swelling absorbance, 30 min; inhibition, % at 10 µM; actives 1.4% (n = 360,000); AID 602449;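 active = inhibition of 50% or more, scaled per plate between neutral and stimulator controls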
CSC inhib – cancer stem cell inhibition | cancer stem cell-like cells viability, luminescence | inhibition, % at 7.5 µM | actives 1.1% (n = 300,000) | AID 2717; in the data active = inhibition above about 75%; tested in HMLE shEcad cells
Mdm2-MdmX conf – confirmation of human Mdm2/MdmX interaction inhibitors; actives 55% (n = 10,000); inhibition, % at 8 µM; shares compounds with Mdm2 MdmX PPI; Mdm2-MdmX binding, luminescent assay; in the data active = inhibition above about 40%
FLuc counter – full-length luciferase inhibition in Mdm2/MdmX counter-screen; SaOS-2 full-length luciferase counterscreen, luminescence; actives 77% (n = 6,200); shares compounds with Mdm2 MdmX PPI; inhibition, % at 8 µM; AID 504607;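 active = mean inhibition at 8 µM reaching about 37%, which flags the compound as non-specific, limit read from the data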;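 also: p53-null SaOS-2 cells with luciferase driven by a doxycycline-inducible promoter; compound on cells about two nights before reading with doxycycline added after day one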
Hits are given with their value; - = inactive; . = no result shown.

SMILES | NR3A LBD binder | Gli-Sufu antag | Mdm2 MdmX PPI | Beta cell apopt | MPTP inh | CSC inhib | Mdm2-MdmX conf | FLuc counter
CCN1CCN(CCCNC(=O)CN2C(=O)c3cccnc3Oc3ccc(Cl)cc32)CC1 | - | - | - | - | - | - | . | .
CCOc1ccccc1/C=N\Nc1cnn(Cc2ccccc2)c(=O)c1Cl | - | - | 53 | - | - | - | - | .
COC(=O)Cn1c(=O)c(C(=O)CCl)c(N)n(Cc2ccccc2)c1=O | - | - | 75 | - | - | - | 48 | 70
O=C(Nc1ccc(N2CCN(C(=O)c3cccs3)CC2)cc1)c1cccc(F)c1 | - | - | - | - | - | - | . | .
Cn1nccc1NC(=O)Nc1cccc(Cl)c1 | - | - | - | - | - | - | . | .
COc1ccc(-c2cc(C(=O)NCc3cccnc3)no2)cc1 | - | - | - | - | - | - | . | .
Cc1cc(Br)ccc1SCC(=O)OC/C(O)=C(\C#N)c1nc2ccccc2[nH]1 | - | - | 82.6 | - | - | - | - | .
Cc1nn(-c2ccc(F)cc2)c2nc(N)c(C#N)c(-c3ccc(O)c(O)c3)c12 | - | - | 61 | - | - | - | - | .
Cn1c(CC(=O)Nc2ccc(F)cc2)c(Sc2ccccc2)c2ccccc21 | - | - | - | - | - | - | . | .
CCn1cc(C(=O)NCCCO)c(=O)c2cc(F)c(N3CCN(C)CC3)cc21 | - | - | - | - | - | - | . | .
Cc1ccc(Sc2c(C=O)c3ccccc3n2C)cc1 | - | - | 81 | - | - | - | 71 | 53
CCCCn1c(-c2ccc(C(C)(C)C)cc2)nc2cc3[nH]c(=O)c(C(C)C)nc3cc21 | - | - | 63.7 | - | - | - | - | .
CCC1CSC(Nc2ccc(C(=O)/C=C/c3ccc(Br)cc3)cc2)=N1 (stereo not given) | - | - | 59 | - | - | 79 | - | .
CCN1CCN(c2ccc(S(=O)(=O)N3CCOCC3)cc2NC(=O)C(C)Oc2cccc(Cl)c2)CC1 (stereo not given) | . | - | - | - | - | - | . | .
Cc1ncc(CSc2ccc(Cl)cc2)c(CO)c1O | - | - | - | - | - | - | . | .
O=Cc1cc2ccccc2nc1SCc1ccc(Cl)c(Cl)c1 | - | - | 64 | - | - | 94 | 62 | 86
CCN1CCN(Cc2ccc(NC(=O)c3cc(NC(=O)c4nccnc4N)cc(OC)c3)cc2C(F)(F)F)CC1 | - | - | - | - | - | - | . | .
CCCn1c(SCC(=O)Nc2nnc(C(C)C)s2)nc2c1c(=O)n(C)c(=O)n2C | - | - | - | - | - | - | . | .
COc1ccc(C2=CN3CCCCC3CC2=O)cc1OC (stereo not given) | - | - | - | - | - | - | . | .
COc1ccc(OC)c(NC(=O)c2cc3c(Cl)nc4ccccc4c3s2)c1 | - | - | 52.8 | - | - | - | - | .
c1ccc(CN2CCN(C(c3ccccc3)c3ccccc3)CC2)cc1 | - | - | - | - | - | - | . | .
COc1cc(C(=O)NC(C)Cc2ccccn2)ccc1OC1CCN(C(C)=O)CC1 (stereo not given) | - | - | - | . | - | . | . | .
O=c1nc(Nc2ccc(OCc3ccccc3)cc2)sc2ncccc12 | - | - | 69 | - | - | - | 82 | -
O=C1c2cccc3cc(Br)cc(c23)C(=O)N1Nc1ccc(Br)cc1 | - | - | 72.8 | - | - | - | 62.6 | 74.4
S=C(Cc1ccccc1)N1CCOCC1 | - | - | . | . | - | . | . | .
SMILES | NR3A LBD binder | Gli-Sufu antag | Mdm2 MdmX PPI | Beta cell apopt | MPTP inh | CSC inhib | Mdm2-MdmX conf | FLuc counter
Cc1ccc(S(=O)(=O)CCSc2n[nH]c(=O)n2-c2ccc3c(c2)OCCO3)cc1 | - | - | - | - | - | - | . | .
Cc1cccc(CCNC(=O)Cc2ccc(NC3=NC4CS(=O)(=O)CC4S3)cc2)c1 (stereo not given) | - | - | - | - | - | . | . | .
Cc1ccc2c(c1)c1c(n2CC(O)CNC2CCCC2)CCCC1 (stereo not given) | - | - | 57 | - | - | - | - | 77
COc1ccc(C2Nc3ccccc3C(=O)N2O)cc1CN1CCOCC1 (stereo not given) | - | - | - | - | - | - | . | .
Cc1nc2cc3c(=O)n(C)cnc3cc2n1Cc1ccccc1 | . | . | . | . | - | . | . | .
O=C(NC1CC2CCCC(C1)N2C(=S)Nc1ccccc1)C1CC1 (stereo not given) | - | - | - | - | - | - | . | .
Cc1ccc(C(C)C)c(OCC(=O)Nc2cccc(S(=O)(=O)NC3=NCCCCC3)c2)c1 | - | - | - | - | - | - | . | .
COc1ccc(NC(=O)CSc2nnc(-c3ccccc3)n2N)cc1 | - | - | - | - | - | . | . | .
COC(=O)c1[nH]c2ccc(Br)cc2c1NC(=O)CN1CCN(C2CCCCC2)CC1 | - | - | 99.4 | - | - | - | 99.0 | 51.2
C[C@@H]1CN([C@H](C)CO)C(=O)c2cc(NC(=O)Nc3cccc4ccccc34)ccc2O[C@H]1CN(C)Cc1ccc(C(F)(F)F)cc1 | 23 | - | 56 | . | - | . | - | 81
C[C@@H]1CN([C@H](C)CO)C(=O)Cc2cc(NS(=O)(=O)c3ccc(Cl)cc3)ccc2O[C@H]1CN(C)Cc1ccc(C(F)(F)F)cc1 | - | - | 90 | - | - | 105 | 62 | 55
Cn1cc(C(=O)N/N=C/c2c(O)ccc3ccccc23)ccc1=O | - | - | 79 | 93 | - | 94 | 72 | -
O=C(NNS(=O)(=O)c1ccccc1)Nc1ccc(F)cc1 | - | - | - | - | - | . | . | .
Cc1ccc(S(=O)(=O)CCC(=O)Nc2nc(-c3cccnc3)cs2)cc1 | - | - | 58 | - | - | - | - | 66
COCCN1C(=O)C(CC(=O)Nc2ccc(C(=O)O)cc2)SC1=Nc1ccccc1 (stereo not given) | - | - | - | - | - | - | . | .
O=C(O)c1ccc2c(=O)n3c(nc2c1)/C(=C/c1ccccc1Br)CC3 | - | - | - | - | - | - | . | .
O=C(NC1CCCC1)C(c1ccc(F)cc1)N(Cc1ccccc1Cl)C(=O)CCl (stereo not given) | - | - | 55.2 | - | - | - | - | .
CC(=O)Oc1ccc(-c2ccc(C(=O)Nc3cccc(S(=O)(=O)N4CCOCC4)c3)cc2)cc1 | - | - | 66 | - | - | 93 | 44 | 89
CCc1nc2ccc(C(=O)NC3CCN(Cc4ccccc4)CC3)cn2c1N(C)Cc1ccc(N(C)C)cc1 | . | . | . | . | - | . | . | .
O=C(CN1C(=O)c2ccccc2S1(=O)=O)c1ccc2c(c1)OCCO2 | - | 94 | 98 | - | - | - | 99 | 56
CCCNC1(C(N)=O)CCN(Cc2ccccc2)CC1 | - | - | . | . | - | . | . | .

From PubChem BioAssay
